Laboratory results from PubChem BioAssay (NCI).
This is part of a sample that, as a whole, favours compounds with a hit. Of some 83,000 tested, about 20% had one in any assay.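 96-well plates, one dose, 48 hours. Percent growth reported; active if below 10.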 Values without a mark were called inactive. Activity calls are given as the source filed them.

How the values were obtained:
Assay in all cases: NCI-60 one-dose screen, 48 h (100 = growth as untreated, 0 = no growth, -100 = all killed)
Conditions in all cases: 10 µM unless noted
[1] = test system: HT29 colon
[2] = test system: SNB-75 CNS
[3] = test system: SNB-19 CNS
[4] = test system: U251 CNS
[5] = test system: PC-3 prostate
[6] = test system: SK-MEL-5 melanoma
[7] = test system: UACC-62 melanoma
[8] = test system: LOX IMVI melanoma
[9] = test system: SK-MEL-28 melanoma

Row | Compound | growth [1] | growth [2] | growth [3] | growth [4] | growth [5] | growth [6] | growth [7] | growth [8] | growth [9]
1 | COc1cccc(-c2nn(-c3ccccc3)cc2-c2ccnc(N3CCOCC3)c2)c1 | 86.7% | 97.2% | 99.9% | 96.2% | 70.2% | 80.4% | 71.8% | 89.7% | 108%
2 | COc1ccc2nc(NC(=O)c3cccnc3Nc3ccc(S(N)(=O)=O)cc3)sc2c1 | 106% | 74.6% | 99.4% | 97.4% | 71.6% | 89.4% | 82.5% | 100% | 116%
3 | Oc1c(I)cc(I)cc1CNCCCN(Cc1ccccn1)Cc1ccccn1 | -12.9% (active) | -89% (active) | 2.67% (active) | -12.9% (active) | -55.5% (active) | -96.9% (active) |  | -91.7% (active) | -33.8% (active)
4 | NCCCNc1nc2ccccc2c2c(=O)c3cc(F)cc(F)c3sc12 | -49.7% (active) | 74.7% | 87.1% | -69.2% (active) | 73.8% | 92.3% | 103% | 60% | -87.1% (active)
5 | CN1CCN(Cc2ccc(NC(=O)c3ccc(C(C)(C)C)c(C#Cc4cnc5cccnn45)c3)cc2C(F)(F)F)CC1 | -83.5% (active) | 74.8% | -63.1% (active) | -87.9% (active) | -65.6% (active) | -60.3% (active) | -71% (active) | -87.7% (active) | -68.8% (active)
6 | C(=N/Nc1ncnc2nc[nH]c12)/c1ccccn1 | 58.8% | 75.5% | 53.8% | 32.6% | 31% | 16.9% | 27% | 19.1% | 49.1%
